In PubChem BioAssay (NCATS):
Results filed as inconclusive are left out. The source made the active and inactive calls. The call rests on the fitted dose curve; in most records, active means well fitted curve in the direction sought with a large enough effect; inconclusive means small, poorly fitted or top-dose-only effect, or another doubt; inactive means no such curve, though single readings can be large; an effect the other way counts as inactive or inconclusive. Where a SMILES comes first, the peptide text is derived from it. [ ]: non-standard residue; d: D form. 2Abz = Nc1ccccc1C(=O)O

Assays:
[1] = biological target: Glutathione peroxidase 1 (Homo sapiens) (UniProt P07203); assay: Primary qHTS Assay for Inhibitors of Recombinant Selenoprotein Glutathione Peroxidase 1 (GPX1) (AID 1845191); further: nearly all actives have a fitted effect of over 65% in size; on activity, negative = inhibition: on the % scale 0 is the no-effect control and ±100 the full control effect
Sequence of Glutathione peroxidase 1 (Homo sapiens) (P07203 whole entry, looked up): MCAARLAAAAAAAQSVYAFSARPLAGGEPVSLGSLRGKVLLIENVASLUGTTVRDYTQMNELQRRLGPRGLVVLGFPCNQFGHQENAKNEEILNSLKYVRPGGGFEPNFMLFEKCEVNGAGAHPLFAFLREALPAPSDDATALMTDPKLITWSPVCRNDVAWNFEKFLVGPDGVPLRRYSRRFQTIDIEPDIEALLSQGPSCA
How it was run: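 NADPH consumption tracked by fluorescence at 340/450 nm between t=0 and t=15 min, room temperature. Final mix: 10 nM GPX1, 100 nM glutathione reductase, 1 mM GSH, 0.5 mM NADPH, 0.5 mM cumene hydroperoxide, 0.01% BSA; 30 min compound–enzyme preincubation.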

[2] = biological target: Phospholipid hydroperoxide glutathione peroxidase GPX4 (Homo sapiens) (UniProt P36969); assay: Primary qHTS Assay for Inhibitors of Recombinant Selenoprotein Glutathione Peroxidase 4 (GPX4) (AID 1845192); further: nearly all actives have a fitted effect of over 65% in size; on activity change, negative = inhibition: series mostly up to about 50 µM; on the % scale 0 is the no-effect control and ±100 the full control effect
Sequence of Phospholipid hydroperoxide glutathione peroxidase GPX4 (Homo sapiens) (P36969 whole entry, looked up): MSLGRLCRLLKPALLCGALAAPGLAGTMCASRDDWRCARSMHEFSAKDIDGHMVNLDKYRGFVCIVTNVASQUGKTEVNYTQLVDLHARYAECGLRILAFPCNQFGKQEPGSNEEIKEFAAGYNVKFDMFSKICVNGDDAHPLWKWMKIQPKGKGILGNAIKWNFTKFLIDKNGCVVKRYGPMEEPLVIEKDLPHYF
How it was run: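 NADPH consumption followed by fluorescence at 340/450 nm, t=0 and after 15 min at room temperature. Reaction started with cumene hydroperoxide (0.5 mM final) after 30 min compound–GPX4 preincubation; final 200 nM GPX4, 100 nM GR, 1 mM GSH, 0.5 mM NADPH.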

[3] = biological target: Luciferin 4-monooxygenase (Photinus pyralis) (UniProt P08659); assay: Primary firefly luciferase (FLuc) qHTS assay for identification of artifact compounds. (AID 1845220); further: nearly all actives have a fitted effect of over 60% in size;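 on activity change, negative = inhibition: series mostly up to about 54 µM; plate controls were DMSO vehicle for no effect and no enzyme for full effect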
How it was run: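 Compounds sat 15 min at room temperature with 10 uM luciferin and 10 uM ATP (pH 7.6 Tris acetate). Firefly luciferase (10 nM final) was then added, and luminescence was read 5 min later. Data normalized to no-enzyme and DMSO controls were Hill-fitted.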

[4] = Primary fluorescence-based thiol-reactive (MSTI) qHTS assay for identification of artifact compounds. (AID 1845221); further: nearly all actives have a fitted effect of over 65% in size; further: potency means the concentration at half of the fitted maximal effect;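 on activity change, negative = thiol reactive: series mostly up to about 54 µM; thiol-reactive compounds lower the probe fluorescence signal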
How it was run: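 In PBS pH 7.4 with 2% DMSO, each compound met 4 uM MSTI for one hour at ambient temperature, shielded from light, before fluorescence detection.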

[5] = system: Nanoluciferase (engineered Oplophorus gracilirostris luciferase); assay: Primary Nanoluciferase (NLuc) qHTS assay for identification of artifact compounds. (AID 1845222);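 further: series mostly up to about 54 µM; 0% = DMSO and -100% = no enzyme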
How it was run: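 Luminescence from secreted NLuc (filtered, 1:55-diluted S16 cell medium) read 5 min after Nano-Glo substrate; compounds preincubated 15 min, RT. Hill fits of inhibition normalized to DMSO and no-enzyme.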

COCC(=O)N1CCc2cc(-c3csc(NC(=O)c4cc(OC)cc(OC)c4)n3)ccc21
inactive: Potency [1] | Potency [2] | Potency [3] | Potency [4] | Potency [5]

CC(=O)O[C@@H]1C[C@@]23C[C@@]24CC[C@H](OC2OC[C@@H](O)[C@H](O)[C@H]2O)C(C)(C)[C@@H]4CC[C@H]3[C@]2(C)CC3OC4(C[C@@H](C)C3[C@@]12C)OCC1(C)OC14 (stereo not given in full)
inactive: Potency [1] | Potency [2] | Potency [3] | Potency [4] | Potency [5]

Cc1cc(C)cc(NC(=O)Cc2ccc(OC(C)(C)C(=O)O)cc2)c1
inactive: Potency [1] | Potency [2] | Potency [3] | Potency [4] | Potency [5]

CC1(C)C[C@H]2C3=CCC4[C@@]5(C)CC[C@H](O[C@H]6O[C@H](C(=O)O)[C@@H](O)[C@H](O)[C@H]6O[C@H]6O[C@H](CO)[C@@H](O)[C@H](O)[C@H]6O[C@@H]6O[C@H](CO)[C@@H](O)[C@H](O)[C@H]6O)[C@](C)(CO)C5CC[C@@]4(C)[C@]3(C)CC[C@@]2(C)[C@H](O[C@@H]2OC[C@H](O)[C@H](OC3O[C@H](CO)[C@@H](O)[C@H](O)[C@H]3O)[C@H]2O)[C@@H]1O (stereo not given in full)
inactive: activity, negative = inhibition [1] 0.367% [at 9.52 µM] | outcome [2] inactive [at 9.73 µM] | outcome [3] inactive [at 11.6 µM] | activity change, negative = thiol reactive [4] 48.1% [at 11.5 µM] | activity, negative = inhibition [5] 4.18% [at 11.6 µM]

CC1=C2C(=O)O[C@@H](c3ccoc3)[C@]2(C)CCC1
inactive: Potency [1] | Potency [2] | Potency [3] | Potency [4] | Potency [5]

CC(C)(O)c1ccc2c(c1)C(O)CC1C(C)(C(=O)O)CCCC21C (stereo not given)
inactive: Potency [1] | Potency [2] | Potency [3] | Potency [4] | Potency [5]

O=C(C1CC1)N1CC[C@@H](Cc2n[nH]c(=O)n2-c2ccc(-c3ccc4occc4c3)cc2)C1
inactive: Potency [1] | Potency [2] | Potency [3] | Potency [4] | Potency [5]

CC1OC(OC2C(CO)OC(OCC3OC(OC(=O)C45CCC(C)(C)CC4C4=CCC6C7(C)CCC(OC8OC(C(=O)O)C(O)C(OC9OC(CO)C(O)C(O)C9O)C8O)C(C)(C)C7CCC6(C)C4(C)CC5)C(O)C(O)C3O)C(O)C2O)C(O)C(O)C1O (stereo not given)
inactive: activity, negative = inhibition [1] -12.7% [at 9.52 µM] | activity change, negative = inhibition [2] -11.9% [at 9.73 µM] | activity change, negative = inhibition [3] -1.13% [at 11.6 µM] | activity change, negative = thiol reactive [4] 336% [at 11.5 µM] | activity, negative = inhibition [5] 0% [at 11.6 µM]

C(#Cc1cccc(CN2CCOCC2)c1)CCN1CCCCC1
inactive: Potency [1] | Potency [2] | Potency [3] | Potency [4] | Potency [5]

CCCCNC(=O)[C@@H]1Cc2ccccc2N1C(=O)[C@@H](N)CC
inactive: Potency [1] | Potency [2] | Potency [3] | Potency [4] | Potency [5]

CCC(=O)O[C@]1(C(=O)CCl)[C@@H](C)C[C@H]2[C@@H]3C[C@H](F)C4=CC(=O)C=C[C@]4(C)[C@@]3(F)[C@@H](O)C[C@@]21C
inactive: Potency [1] | Potency [2] | Potency [3] | Potency [4] | Potency [5]

C=C1CC[C@H]2[C@@](C)(CCC[C@@]2(C)C(=O)O)[C@@H]1CCC(C)CCO (stereo not given in full)
inactive: Potency [1] | Potency [2] | Potency [3] | Potency [4] | Potency [5]

CC(C)[C@H]1CCC(CO)=C[C@@H]1/C=C(\CO)C(=O)O
inactive: Potency [1] | Potency [2] | Potency [3] | Potency [4] | Potency [5]

COc1cc(/C=C/C(=O)OC(C)(C)C(OC2OC(CO)C(O)C(O)C2O)C(=O)OCc2ccc(OC3OC(CO)C(O)C(O)C3O)cc2)ccc1O (stereo not given)
inactive: Potency [1] | Potency [2] | Potency [3] | Potency [4] | Potency [5]

COc1cc(/C=C/C(=O)O[C@H]2[C@H](O)[C@@H](CO)O[C@@]2(CO)O[C@H]2O[C@H](COC(=O)c3ccc(O)cc3)[C@@H](O)[C@H](O)[C@H]2O)cc(OC)c1OC
inactive: Potency [1] | Potency [2] | Potency [3] | Potency [4] | Potency [5]

COC(=O)C1=C[C@@H](O)[C@@H](O)[C@H](O[C@@H]2O[C@H](COC(=O)/C=C/c3ccccc3)[C@@H](O)[C@H](O)[C@H]2O)C1
inactive: Potency [1] | Potency [2] | Potency [3] | Potency [4] | Potency [5]

CC(CO[C@@H]1O[C@H](COC(=O)/C=C/c2ccc(O)c(O)c2)[C@@H](O)[C@H](O)[C@H]1O)C1(O)COC(=O)C1 (stereo not given in full)
inactive: Potency [1] | Potency [2] | Potency [3] | Potency [5]
active: Potency [4] 1.84 µM

C[C@@H]1O[C@@H](O[C@@H]2[C@@H](O)[C@@H](O)[C@H](O[C@@H]3[C@@H](O)[C@@H](O[C@]4(CO)O[C@H](CO)[C@@H](O)[C@@H]4OC(=O)/C=C/c4ccc(O)cc4)O[C@H](CO)[C@H]3OC(=O)/C=C/c3ccc(O)cc3)O[C@H]2C)[C@H](O)[C@H](O)[C@H]1O
inactive: Potency [1] | Potency [2] | outcome [3] inactive [at 11.6 µM] | activity change, negative = thiol reactive [4] 65.2% [at 11.5 µM] | activity, negative = inhibition [5] 1.58% [at 11.6 µM]

CO[C@H]1C=C2C(CC[C@H](O[C@@H]3O[C@H](CO)[C@@H](O)[C@@H](O)[C@H]3O)C2(C)C)[C@]2(C)CC[C@]3(C)C([C@H](C)C(O)C(C=C(C)C)O[C@@H]4O[C@H](CO)[C@@H](O)[C@@H](O)[C@H]4O)CC[C@@]3(C)C12 (stereo not given in full)
inactive: Potency [1] | Potency [2] | activity change, negative = inhibition [3] 1.78% [at 11.6 µM] | activity change, negative = thiol reactive [4] 133% [at 11.5 µM] | activity, negative = inhibition [5] 4.54% [at 11.6 µM]

CC1(C)O[C@]23C[C@H]1C[C@H](OC(=O)c1ccoc1)[C@]2(C)[C@@H](OC(=O)c1ccoc1)CCC3(C)O (stereo not given in full)
inactive: Potency [1] | Potency [2] | Potency [3] | Potency [4] | Potency [5]

COc1cc(/C=C/C(=O)OC2[C@H](O)CC(O)(C(=O)O)C[C@H]2O)ccc1O (stereo not given in full)
inactive: Potency [1] | Potency [2] | Potency [3] | Potency [4] | Potency [5]

COCCCNCC1COc2ccccc2O1 (stereo not given)
inactive: Potency [1] | Potency [2] | Potency [3] | Potency [4] | Potency [5]

Cc1cc(C)c(S(=O)(=O)N(Cc2ccc(-c3cccc(S(C)(=O)=O)c3)cc2)Cc2ccc(C(F)(F)F)o2)c(C)c1
inactive: Potency [1] | Potency [2] | Potency [3] | Potency [4] | Potency [5]

CCOC(=O)c1ccnc(CNCC(=O)N(CC)CCN(C)C)c1
inactive: Potency [1] | Potency [2] | Potency [3] | Potency [4] | Potency [5]

CCCC(N[C@@H](C)C(=O)N1[C@H](C(=O)O)C[C@@H]2CCCC[C@@H]21)C(=O)OCC (stereo not given in full)
inactive: Potency [1] | Potency [2] | Potency [3] | Potency [4] | Potency [5]

CC1OC(OC2C(C)OC(OC3C(OC(=O)/C=C/c4ccc(O)cc4)C(CO)OC(OC4(COC(=O)/C=C/c5ccc(O)cc5)OC(CO)C(O)C4O)C3OC3OCC(O)(CO)C3O)C(O)C2O)C(O)C(O)C1O (stereo not given)
inactive: Potency [1] | Potency [2] | activity change, negative = inhibition [3] -0.562% [at 11.6 µM] | activity change, negative = thiol reactive [4] 1.76% [at 11.5 µM] | activity, negative = inhibition [5] 0.249% [at 11.6 µM]

CC(=O)OCCC(C)CCC1C(C)(O)CCC2C(C)(C)CCCC21C (stereo not given)
inactive: Potency [1] | Potency [2] | Potency [3] | Potency [4] | Potency [5]

O=C(OCc1cccc(O)c1O[C@@H]1O[C@H](CO)[C@@H](O)[C@H](O)[C@H]1O)C1(O)C(=O)C2C=CC1C1C=CC(=O)C(O)(C(=O)OCc3cccc(O)c3O[C@@H]3O[C@H](CO)[C@@H](O)[C@H](O)[C@H]3O)C21 (stereo not given in full)
inactive: Potency [1] | Potency [2] | outcome [3] inactive [at 11.6 µM] | activity change, negative = thiol reactive [4] 11.6% [at 11.5 µM] | activity, negative = inhibition [5] 1.93% [at 11.6 µM]

CCC(C)C1NC(=O)C2CCCN2C(=O)C(C(C)C)NC(=O)c2ccccc2NC(=O)C(Cc2ccc(O)cc2)NC(=O)C(C)NC(=O)C(C(C)O)NC1=O (stereo not given) (cyclo([2Abz]VPITAY); configuration not given here)
inactive: Potency [1] | Potency [2] | Potency [3] | Potency [4] | Potency [5]

COc1ccc(C(O[C@@H]2O[C@H](CO)[C@@H](O)[C@H](O)[C@H]2O)C(CO)Oc2ccc(/C=C/CO)cc2OC)cc1O (stereo not given in full)
inactive: Potency [1] | Potency [2] | Potency [3] | Potency [5]
active: Potency [4] 5.19 µM

COc1ccc(C)c2sc(NC(=O)c3ccncc3)nc12
inactive: Potency [1] | Potency [2] | Potency [3] | Potency [4] | Potency [5]

CC(=O)OCC(=O)O[C@@H]1[C@H]2[C@@H](OC(=O)c3ccccc3)[C@@H](C)C[C@]2(O)[C@H](OC(C)=O)C2(C)[C@H]3CC(C)(C)C(=O)[C@@H]3CC1(OC(C)=O)[C@@H]2OC(C)=O (stereo not given in full)
inactive: Potency [1] | Potency [2] | Potency [3] | Potency [4] | Potency [5]

COc1cc(N2CCC(O)CC2)ccc1Nc1cc(Nc2ccccc2S(=O)(=O)C(C)C)c2cc[nH]c2n1
inactive: Potency [1] | Potency [2] | Potency [3] | Potency [5]
active: Potency [4] 0.927 µM

CC(=O)OC[C@@]12[C@H](O)C[C@@H](C)[C@]3(C[C@@H](c4ccoc4)OC3=O)[C@H]1C[C@H](O)C[C@]21CO1
inactive: Potency [1] | Potency [2] | Potency [3] | Potency [4] | Potency [5]

OC[C@H]1O[C@@H](OC(CCCCc2ccc(O)cc2)CCc2ccc(O)cc2)[C@H](O[C@@H]2OC[C@](O)(CO)[C@H]2O)[C@@H](O)[C@@H]1O (stereo not given in full)
inactive: Potency [1] | Potency [2] | Potency [3] | Potency [4] | Potency [5]

C=CC1(C)CC2=CCC3C(C)(C(=O)O)CCCC3(C)C2CC1OC(C)=O (stereo not given)
inactive: Potency [1] | Potency [2] | Potency [3] | Potency [4] | Potency [5]

CC1CCC2C(C(=O)O)=CC3CC(C)(C)CC132 (stereo not given)
inactive: Potency [1] | Potency [2] | Potency [3] | Potency [5]
active: Potency [4] 23.8 µM

CC(=O)N1CCN(NC(=O)c2ccc(F)cc2)CC1
inactive: Potency [1] | Potency [2] | Potency [3] | Potency [4] | Potency [5]
